S2 tox: Viability Counterscreen for Primary qHTS for Inhibitors of ATXN expression | S2 cells (HEK-293 line with an ATXN2-luciferase reporter) viability, CellTiter-Fluor protease fluorescence, 24 h | Potency, µM (highest dose often 56.7 µM), most hits filed as cytotoxic | hit rate 0.49% among 400,000 | AID 651635, 2014; note: nearly all actives have a fitted effect of over 40% in size
ATXN2 expr inh: Primary qHTS for Inhibitors of ATXN expression | HEK-293 ATXN2-luciferase reporter, luminescence, 24 h | Potency, µM (top dose mostly 57 µM), without a hit: at the top dose activity change, negative = inhibition, most hits filed as inhibitors | hit rate 0.72% among 360,000; note: % is set by controls: 0 for no effect and ±100 for the full control effect; nearly all actives have a fitted effect of over 55% in size
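qHTS (up to 57 uM final) was run with 24 h compound exposure of reporter cells at 37 °C. Each well was multiplexed: SteadyGlo luminescence measured ATXN2-luciferase expression after a fluorogenic Gly-Phe-AFC viability readout (25 uM final).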
Nrf2 inh: Nrf2 qHTS screen for inhibitors; hit rate 2.1% among 360,000; Potency, µM (doses to about 46 µM), without a hit: at the top dose activity change, negative = inhibition, actives largely listed as inhibitors; A549 ARE-Fluc reporter, luciferase luminescence, 18-24 h; note: % is set by controls: 0 for no effect and ±100 for the full control effect; nearly all actives have a fitted effect of over 60% in size
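A549 ARE_Fluc cells, 5000/well, 5% FBS OPTI-MEM; compounds in dose-response, 18-24 h at 37 °C/5% CO2; CellTiter-Fluor viability read (Ex 405/Em 525), then BugLite luciferase luminescence = Nrf2 activity.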
A549 viability: Nrf2 qHTS screen for inhibitors: counterscreen for cytotoxicity. A549 ARE-Fluc cells, CellTiter-Fluor viability, 18-24 h. Potency, µM (doses to about 46 µM), for the others: top-dose activity change, negative = cytotoxicity, actives largely listed as inhibitors. hit rate 0.16% among 390,000. AID 504648, 2011; note: % is set by controls: 0 for no effect and ±100 for the full control effect
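A549 ARE_Fluc cells in 5% FBS OPTI-MEM were exposed to compounds in concentration-response for 18-24 h at 37 deg C. Viability was read by CellTiter-Fluor fluorescence (Ex 405/Em 525) after 30 min, before the luciferase read.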
Nrf2 ARE act: qHTS of Nrf2 Activators. AREc32 ARE-luciferase reporter (MCF7-derived line), luminescence, 24 h. Potency, µM (titrated, usually from 46.1 µM), without a hit: at the highest dose activation, most hits filed as activators. hit rate 0.31% among 410,000. AID 624171, 2012; note: % of control where 0% means no effect; nearly all actives have a fitted effect of over 65% in size
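AREc32_Fluc, 1000 cells/well, OPTI-MEM + 5% FBS, o/n 37 deg C 5% CO2; 23 nL cpd by pin tool, 24 hr; Steady-Glo 30 min RT, luminescence.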
* = called active by the depositor; i = inactive; ? = inconclusive; . = no result shown; [ ] = another dose, or the depositor's remark. Only some compounds are listed: those with a hit (about 2.9% of all), similar ones and a draw of the others. Calls come from the whole dose curve; as a rule, active = well fitted curve in the direction sought with a large enough effect; inconclusive = small, poorly fitted or top-dose-only effect, or another doubt; inactive = no such curve, though single readings can be large; an effect the other way counts as inactive or inconclusive. Potency is the fitted concentration of half-maximal effect.

SMILES	S2 tox	ATXN2 expr inh	Nrf2 inh	A549 viability	Nrf2 ARE act
COc1nc(N/N=C/c2cc3c(cc2Br)OCO3)nc(N2CCOCC2)n1	i	6%	16µM*	13%	2%
CC1(C)CC(=O)C2=C(C1)NC(SCC(=O)Nc1ccccc1)=C(C#N)C2c1ccco1 (stereo unspecified)	i	1%	?	-23%	5%
COc1ccc2c(c1)-c1c(ssc1=S)C(C)(C)N2C(=O)CSC1=NCCS1	i	-16%	?	-17%	0%
O=C(COC(=O)c1ccc[nH]c1=O)Nc1ccc(S(=O)(=O)N2CCCC2)cc1	i	.	0%	-25%	0%
CC(C)N=C(N)/N=C(\N)Nc1ccc(Cl)cc1	i	-23%	.	.	.
Cc1c(C(=O)N(C)Cc2nccs2)sc2ncnc(NCC3CCCO3)c12 (stereo unspecified)	i	.	.	.	.
O=C(Nc1cc(F)ccc1F)N1CCN(c2ccnc3cc(Cl)ccc23)CC1	?	?	16µM*	-2%	3%
Cc1ccc2c(c1)c1c(n2CC(O)CN2CCCCCC2)CCCC1 (stereo unspecified)	?	-29%	9%	3%	7%
Nn1c(Nc2ccccc2)nc2sc3c(c2c1=O)CCC3	i	4%	16µM*	-13%	4%
COc1ccccc1N1CCN(S(=O)(=O)c2ccc3nc(-c4ccccc4)[nH]c3c2)CC1	i	-21%	23µM*	-12%	3%
Cc1n(Cc2ccccc2)c2ccccc2[n+]1Cc1ccccc1	i	?	16µM*	-7%	-1%
CSc1ccc(C(=O)C2CCCN(C(=O)c3ccc4c(c3)no[n+]4[O-])C2)cc1 (stereo unspecified)	14µM*	.	?	-14%	0%
Cc1ccc(/C=C/C(=O)OCC(=O)Nc2cccnc2Cl)o1	i	12%	-9%	-2%	2.8µM*
Cc1cc(/C=N/n2cnnc2)c(C)n1-c1ccc(OCc2ccccc2F)cc1	i	?	?	?	7%
CCOc1ccc(-n2c(N)c(C(=O)NCc3ccco3)c3nc4ccccc4nc32)cc1	i	?	21%	6%	11µM*
CC(C)c1nnc(NC(=O)c2nc(S(=O)(=O)Cc3ccccc3F)ncc2Cl)s1	7.1µM*	10µM*	5%	-12%	-2%
COC(=O)c1ccc(NC(=O)c2cccc(N3C(=O)CCC3=O)c2)cc1	i	4%	4%	-8%	0%
COc1ccc(C(=O)/C=C/C(=O)N(Cc2ccccc2OC)C(C(=O)NC2CCCCC2)c2ccncc2)c(O)c1 (stereo unspecified)	.	24µM*	4%	2%	8%
N#Cc1ccc(NC(=O)C2Cc3ccccc3CN2S(=O)(=O)c2ccc(F)cc2)cc1 (stereo unspecified)	.	.	23µM*	?	6%
Nc1c(Cl)ncnc1N/N=C/c1ccc2ccccc2n1	10µM*	7.9µM*	13µM*	?	?
Cc1ccc(NC(=O)c2cc(-c3ccc4c(c3)OCO4)on2)cc1	i	0%	9%	1%	0%
CC(=O)c1ccc(N2CCN(S(=O)(=O)c3ccc(-c4cc(C(F)(F)F)on4)s3)CC2)cc1	.	.	?	8%	-1%
Cc1oc2ncn(CC(C)C)c(=O)c2c1C(=O)Nc1cc(F)ccc1F	?	35µM*	9%	4%	0%
N#C/C(=C\c1ccc(OCc2ccc(C(=O)O)cc2)cc1)C(=O)N1CCOCC1	i	8.9µM*	?	0%	-3%
Cc1nnc(Cc2ccco2)c2n[nH]c(C)c12	i	.	.	.	11µM*
SMILES	S2 tox	ATXN2 expr inh	Nrf2 inh	A549 viability	Nrf2 ARE act
N#CCCn1cc(/C=C2\NC(=S)N(c3ccccc3)C2=O)c(-c2ccc(-c3ccccc3)cc2)n1	?	?	18µM*	21µM*	0%
Oc1ccc(/C=N/Nc2ccnc3cc(Cl)ccc23)cc1O	32µM*	?	10%	-7%	11%
Cc1ccc(C)c(C(=O)COc2ccccc2[N+](=O)[O-])c1	i	-1%	-4%	12%	22µM*
Cc1ccc(-c2nc(CS(=O)CC(=O)N3CCN(c4cccc(Cl)c4)CC3)c(C)o2)cc1 (stereo unspecified)	.	.	23µM*	?	3%
Cc1ccc(C(C)C)c(OCc2ccc(C(=O)N/N=C/c3ccc(O)cc3O)cc2)c1	?	10µM*	?	-19%	-1%
CCc1nnc(NC(=O)c2ccc(Cl)c(S(=O)(=O)N3CCc4ccccc43)c2)s1	?	-4%	.	-14%	0%
CCCCCCCC(=O)NNC(=O)Cc1ccccc1	i	2%	.	-3%	0%
Cc1ccc(N(NC(=O)C(O)(c2ccccc2)c2ccccc2)C(=O)CCl)cc1	18µM*	28µM*	?	-13%	-3%
CN1CCC(COc2cnc(-c3cccc(Cn4nc(-c5cccc(C#N)c5)ccc4=O)c3)nc2)CC1	.	-24%	.	.	.
Fc1ccccc1NC(=S)Nc1ccc(Br)cc1	i	-5%	23µM*	?	0%
COc1cccc(OC)c1Nc1nc(C)nc2c1nnn2Cc1ccccc1Cl	i	-13%	6%	-1%	-1%
COc1cccc(-c2cccc(-c3nc(C(=O)Nc4ccc(-c5ccccc5)cc4)cc4c3[C@H](CCO)N(S(=O)C(C)(C)C)C4)c2)c1 (stereo partly specified)	i	?	.	.	12%
COc1ccccc1-c1nn2c(-c3cc(-c4ccccc4)n[nH]3)nnc2s1	.	.	-15%	3%	.
O=C(CNC(=O)c1ccccc1F)OCc1nc2ccccc2s1	i	29%	?	0%	1%
N/C(=N\OC(=O)c1cccc(Cl)c1)c1cccnc1	i	38%	?	-2%	?
O=C(COC(=O)/C=C/c1ccco1)Nc1ccc(F)cc1Cl	?	1%	22%	1%	3.2µM*
C[C@H]1CN([C@@H](C)CO)C(=O)Cc2cc(NC(=O)Nc3ccccc3)ccc2O[C@H]1CN(C)Cc1ccccc1	28µM*	?	?	-7%	3%
Cn1c(SCC(=O)Nc2cc(Cl)cc(Cl)c2)nnc1-c1ccc2nonc2c1	?	32µM*	?	-15%	0%
CC(=O)N1c2ccc(C)cc2Sc2c1ccc1ccccc21	i	4%	-4%	4%	7%
O=C(N/N=C\c1ccc(CNS(=O)(=O)c2ccc(Cl)cc2)o1)C(=O)Nc1ccc(Oc2ccccc2)cc1	i	-22%	16µM*	?	-1%
Cc1cc(C)cc(NS(=O)(=O)c2ccc3c(c2)OCC(C(=O)N2CCCC2)O3)c1 (stereo unspecified)	?	-25%	-23%	-11%	-1%
CC(=O)N1c2ccc(S(=O)(=O)NCCC(=O)NCCc3ccc(Cl)cc3)cc2CC1C (stereo unspecified)	i	-9%	21µM*	-8%	0%
C/C(=N\Nc1ccc2nncn2n1)c1ccc(Cl)s1	i	.	-5%	0%	7.9µM*
O=C(NC1=NCCS1)C1COc2ccccc2O1 (stereo unspecified)	i	2.5µM*	?	-5%	-2%

From PubChem
